Assay results as given in ChEMBL document CHEMBL2218924, “A broad activity screen in support of a chemogenomic map for kinase signalling research and drug discovery” (Biochem J, 2013).

Key:
[1] = molecular target: Death-associated protein kinase 1 (Homo sapiens) (UniProt P53355); conditions: at 10 µM
[2] = molecular target: T1, Discoidin domain-containing receptor 2 (Homo sapiens) (UniProt Q16832); conditions: at 1 µM
T1 sequence (whole entry): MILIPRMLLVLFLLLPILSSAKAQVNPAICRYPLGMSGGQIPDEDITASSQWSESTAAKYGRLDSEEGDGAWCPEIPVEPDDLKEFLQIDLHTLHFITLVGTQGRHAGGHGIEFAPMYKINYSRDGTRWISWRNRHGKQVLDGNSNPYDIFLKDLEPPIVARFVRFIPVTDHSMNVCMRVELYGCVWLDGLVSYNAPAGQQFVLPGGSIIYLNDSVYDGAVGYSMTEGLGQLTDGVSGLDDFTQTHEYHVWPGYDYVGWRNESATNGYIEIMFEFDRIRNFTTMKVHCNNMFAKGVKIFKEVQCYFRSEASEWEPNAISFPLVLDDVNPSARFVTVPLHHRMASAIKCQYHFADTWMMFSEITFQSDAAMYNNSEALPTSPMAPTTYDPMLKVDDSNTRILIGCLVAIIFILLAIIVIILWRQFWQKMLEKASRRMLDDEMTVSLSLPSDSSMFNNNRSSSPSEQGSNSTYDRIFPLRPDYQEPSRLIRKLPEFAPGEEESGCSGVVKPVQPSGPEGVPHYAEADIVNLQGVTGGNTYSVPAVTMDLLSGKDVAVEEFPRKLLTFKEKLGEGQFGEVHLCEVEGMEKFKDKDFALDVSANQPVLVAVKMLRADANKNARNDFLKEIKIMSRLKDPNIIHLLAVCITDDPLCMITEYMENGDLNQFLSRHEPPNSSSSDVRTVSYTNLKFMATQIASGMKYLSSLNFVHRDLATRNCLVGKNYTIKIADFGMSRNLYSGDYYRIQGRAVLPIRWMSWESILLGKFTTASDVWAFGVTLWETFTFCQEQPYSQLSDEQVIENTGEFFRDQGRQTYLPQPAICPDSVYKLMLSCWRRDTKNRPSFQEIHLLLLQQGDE

[3] = molecular target: T1, Discoidin domain-containing receptor 2 (Homo sapiens); conditions: at 10 µM
[4] = molecular target: T2, Serine/threonine-protein kinase 17A (Homo sapiens) (UniProt Q9UEE5); conditions: at 1 µM
T2 sequence (whole entry): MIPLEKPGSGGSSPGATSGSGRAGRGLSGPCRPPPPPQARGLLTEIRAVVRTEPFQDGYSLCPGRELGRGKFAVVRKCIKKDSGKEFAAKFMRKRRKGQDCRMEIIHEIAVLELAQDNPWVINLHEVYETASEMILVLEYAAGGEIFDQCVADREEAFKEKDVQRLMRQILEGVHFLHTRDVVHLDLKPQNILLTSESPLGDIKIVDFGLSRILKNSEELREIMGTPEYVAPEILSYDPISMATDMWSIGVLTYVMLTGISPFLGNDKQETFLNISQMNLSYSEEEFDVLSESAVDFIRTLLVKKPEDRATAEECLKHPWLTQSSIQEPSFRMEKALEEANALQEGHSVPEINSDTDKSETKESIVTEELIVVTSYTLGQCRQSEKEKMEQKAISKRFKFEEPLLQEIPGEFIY

[5] = molecular target: T2, Serine/threonine-protein kinase 17A (Homo sapiens); conditions: at 10 µM
[6] = molecular target: T3, Dual specificity tyrosine-phosphorylation-regulated kinase 2 (Homo sapiens) (UniProt Q92630); conditions: at 1 µM
T3 sequence (whole entry): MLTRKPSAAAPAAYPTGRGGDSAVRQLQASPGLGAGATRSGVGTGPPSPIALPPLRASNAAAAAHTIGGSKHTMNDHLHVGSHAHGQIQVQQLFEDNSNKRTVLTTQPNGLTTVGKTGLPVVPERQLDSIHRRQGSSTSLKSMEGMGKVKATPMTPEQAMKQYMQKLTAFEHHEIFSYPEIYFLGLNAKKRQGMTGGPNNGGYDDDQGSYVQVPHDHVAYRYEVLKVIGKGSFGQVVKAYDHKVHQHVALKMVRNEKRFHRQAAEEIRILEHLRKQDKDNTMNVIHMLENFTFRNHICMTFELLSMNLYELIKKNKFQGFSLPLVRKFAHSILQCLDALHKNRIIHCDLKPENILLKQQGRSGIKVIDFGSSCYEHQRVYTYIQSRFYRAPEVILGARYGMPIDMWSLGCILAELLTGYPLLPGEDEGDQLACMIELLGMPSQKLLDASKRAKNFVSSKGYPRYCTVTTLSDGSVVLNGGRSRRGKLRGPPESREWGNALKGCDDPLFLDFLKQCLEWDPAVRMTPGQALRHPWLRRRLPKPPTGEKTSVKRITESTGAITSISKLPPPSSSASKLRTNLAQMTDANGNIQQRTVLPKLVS

[7] = molecular target: T3, Dual specificity tyrosine-phosphorylation-regulated kinase 2 (Homo sapiens); conditions: at 10 µM
[8] = molecular target: T4, Ephrin type-A receptor 1 (Homo sapiens) (UniProt P21709); conditions: at 1 µM
T4 sequence (whole entry): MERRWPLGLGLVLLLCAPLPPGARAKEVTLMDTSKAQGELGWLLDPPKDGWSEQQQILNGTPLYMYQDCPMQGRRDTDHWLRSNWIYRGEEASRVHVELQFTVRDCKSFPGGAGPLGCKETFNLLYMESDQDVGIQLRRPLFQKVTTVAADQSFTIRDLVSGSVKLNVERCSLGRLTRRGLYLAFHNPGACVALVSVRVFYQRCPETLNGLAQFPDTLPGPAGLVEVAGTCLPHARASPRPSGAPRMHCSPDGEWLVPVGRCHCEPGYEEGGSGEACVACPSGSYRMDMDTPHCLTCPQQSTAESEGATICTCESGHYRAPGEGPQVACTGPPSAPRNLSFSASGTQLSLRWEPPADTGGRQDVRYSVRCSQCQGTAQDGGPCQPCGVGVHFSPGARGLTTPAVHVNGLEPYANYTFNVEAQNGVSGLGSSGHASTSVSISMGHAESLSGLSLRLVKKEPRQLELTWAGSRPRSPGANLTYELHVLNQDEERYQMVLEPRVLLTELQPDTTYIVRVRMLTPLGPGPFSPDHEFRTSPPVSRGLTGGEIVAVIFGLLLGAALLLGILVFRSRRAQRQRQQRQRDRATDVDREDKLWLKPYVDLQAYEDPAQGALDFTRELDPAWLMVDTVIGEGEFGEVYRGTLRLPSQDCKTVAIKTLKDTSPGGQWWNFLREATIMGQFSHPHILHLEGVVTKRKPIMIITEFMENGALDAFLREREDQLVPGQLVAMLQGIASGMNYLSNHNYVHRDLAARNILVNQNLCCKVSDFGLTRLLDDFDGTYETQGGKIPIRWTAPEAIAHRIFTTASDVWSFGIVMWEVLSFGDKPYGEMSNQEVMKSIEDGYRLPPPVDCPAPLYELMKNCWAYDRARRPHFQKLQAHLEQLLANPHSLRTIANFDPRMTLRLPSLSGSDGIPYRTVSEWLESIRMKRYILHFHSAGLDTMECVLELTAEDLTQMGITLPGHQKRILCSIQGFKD

[9] = molecular target: T4, Ephrin type-A receptor 1 (Homo sapiens); conditions: at 10 µM
[10] = molecular target: T5, Ephrin type-A receptor 3 (Homo sapiens) (UniProt P29320); conditions: at 1 µM
T5 sequence (whole entry): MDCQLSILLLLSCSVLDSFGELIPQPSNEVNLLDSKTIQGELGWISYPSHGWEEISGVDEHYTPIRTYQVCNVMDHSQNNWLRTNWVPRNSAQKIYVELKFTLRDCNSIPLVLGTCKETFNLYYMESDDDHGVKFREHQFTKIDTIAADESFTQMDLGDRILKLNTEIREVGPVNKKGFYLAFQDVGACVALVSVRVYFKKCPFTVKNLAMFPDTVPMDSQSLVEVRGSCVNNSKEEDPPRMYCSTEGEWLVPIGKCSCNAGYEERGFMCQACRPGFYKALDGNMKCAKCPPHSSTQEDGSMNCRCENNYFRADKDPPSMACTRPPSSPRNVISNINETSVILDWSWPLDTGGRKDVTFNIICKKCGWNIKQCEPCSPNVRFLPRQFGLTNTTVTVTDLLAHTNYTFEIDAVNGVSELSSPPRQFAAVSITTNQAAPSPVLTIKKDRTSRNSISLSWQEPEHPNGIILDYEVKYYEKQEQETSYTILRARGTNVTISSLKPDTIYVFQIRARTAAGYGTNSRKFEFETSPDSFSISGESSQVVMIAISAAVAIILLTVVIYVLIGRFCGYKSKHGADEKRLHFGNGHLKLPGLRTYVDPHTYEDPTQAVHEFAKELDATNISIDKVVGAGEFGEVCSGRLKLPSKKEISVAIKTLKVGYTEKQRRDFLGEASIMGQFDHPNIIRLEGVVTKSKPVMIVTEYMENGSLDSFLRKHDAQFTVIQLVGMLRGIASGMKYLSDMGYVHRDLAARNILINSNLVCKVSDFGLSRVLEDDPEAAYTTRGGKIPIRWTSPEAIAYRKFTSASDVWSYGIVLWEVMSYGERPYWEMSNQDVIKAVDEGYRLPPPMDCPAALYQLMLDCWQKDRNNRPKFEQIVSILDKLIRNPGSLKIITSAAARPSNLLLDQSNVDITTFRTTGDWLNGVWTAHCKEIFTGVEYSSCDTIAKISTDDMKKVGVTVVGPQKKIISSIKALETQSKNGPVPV

[11] = molecular target: T6, Serine/threonine-protein kinase DCLK2 (Homo sapiens) (UniProt Q8N568); conditions: at 1 µM
T6 sequence (whole entry): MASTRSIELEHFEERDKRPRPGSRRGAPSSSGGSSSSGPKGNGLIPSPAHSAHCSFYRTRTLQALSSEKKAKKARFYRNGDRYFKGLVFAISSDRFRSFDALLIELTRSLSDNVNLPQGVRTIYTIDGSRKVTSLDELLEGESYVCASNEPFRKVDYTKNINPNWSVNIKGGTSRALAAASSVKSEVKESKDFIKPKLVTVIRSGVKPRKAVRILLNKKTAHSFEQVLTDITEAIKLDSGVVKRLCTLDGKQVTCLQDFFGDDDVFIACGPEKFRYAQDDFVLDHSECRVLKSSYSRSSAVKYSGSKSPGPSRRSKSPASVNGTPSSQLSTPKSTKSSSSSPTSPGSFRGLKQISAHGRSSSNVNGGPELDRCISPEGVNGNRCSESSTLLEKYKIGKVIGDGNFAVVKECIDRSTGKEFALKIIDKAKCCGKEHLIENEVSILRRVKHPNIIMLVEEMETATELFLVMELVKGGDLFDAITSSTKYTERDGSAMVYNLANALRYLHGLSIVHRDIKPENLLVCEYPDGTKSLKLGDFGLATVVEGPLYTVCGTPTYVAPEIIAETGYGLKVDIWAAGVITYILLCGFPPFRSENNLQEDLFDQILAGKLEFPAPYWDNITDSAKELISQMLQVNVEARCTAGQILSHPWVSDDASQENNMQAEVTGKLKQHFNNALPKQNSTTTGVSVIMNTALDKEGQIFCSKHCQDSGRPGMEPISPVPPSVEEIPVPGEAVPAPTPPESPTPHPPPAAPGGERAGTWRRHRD

[12] = molecular target: T6, Serine/threonine-protein kinase DCLK2 (Homo sapiens); conditions: at 10 µM
[13] = molecular target: T7, Myotonin-protein kinase (Homo sapiens) (UniProt Q09013); conditions: at 1 µM
T7 sequence (whole entry): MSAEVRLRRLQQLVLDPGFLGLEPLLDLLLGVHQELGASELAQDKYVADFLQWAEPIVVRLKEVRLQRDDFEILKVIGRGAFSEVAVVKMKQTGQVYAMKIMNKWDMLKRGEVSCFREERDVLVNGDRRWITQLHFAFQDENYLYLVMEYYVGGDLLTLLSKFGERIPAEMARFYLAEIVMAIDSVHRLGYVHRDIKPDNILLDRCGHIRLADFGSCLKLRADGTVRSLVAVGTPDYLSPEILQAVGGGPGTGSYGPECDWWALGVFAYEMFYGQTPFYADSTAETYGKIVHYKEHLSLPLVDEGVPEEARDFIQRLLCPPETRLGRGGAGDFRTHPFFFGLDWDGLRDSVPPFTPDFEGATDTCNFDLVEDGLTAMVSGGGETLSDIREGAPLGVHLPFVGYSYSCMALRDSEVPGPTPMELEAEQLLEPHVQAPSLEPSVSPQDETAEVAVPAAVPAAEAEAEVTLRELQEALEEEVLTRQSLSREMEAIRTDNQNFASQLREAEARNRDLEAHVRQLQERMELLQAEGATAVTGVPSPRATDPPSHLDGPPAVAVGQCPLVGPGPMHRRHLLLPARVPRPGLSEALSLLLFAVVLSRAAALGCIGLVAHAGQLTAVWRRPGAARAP

[14] = molecular target: T7, Myotonin-protein kinase (Homo sapiens); conditions: at 10 µM
[15] = molecular target: Epidermal growth factor receptor (Homo sapiens) (UniProt P00533); conditions: at 10 µM
Epidermal growth factor receptor (Homo sapiens), sequence (P00533 whole entry): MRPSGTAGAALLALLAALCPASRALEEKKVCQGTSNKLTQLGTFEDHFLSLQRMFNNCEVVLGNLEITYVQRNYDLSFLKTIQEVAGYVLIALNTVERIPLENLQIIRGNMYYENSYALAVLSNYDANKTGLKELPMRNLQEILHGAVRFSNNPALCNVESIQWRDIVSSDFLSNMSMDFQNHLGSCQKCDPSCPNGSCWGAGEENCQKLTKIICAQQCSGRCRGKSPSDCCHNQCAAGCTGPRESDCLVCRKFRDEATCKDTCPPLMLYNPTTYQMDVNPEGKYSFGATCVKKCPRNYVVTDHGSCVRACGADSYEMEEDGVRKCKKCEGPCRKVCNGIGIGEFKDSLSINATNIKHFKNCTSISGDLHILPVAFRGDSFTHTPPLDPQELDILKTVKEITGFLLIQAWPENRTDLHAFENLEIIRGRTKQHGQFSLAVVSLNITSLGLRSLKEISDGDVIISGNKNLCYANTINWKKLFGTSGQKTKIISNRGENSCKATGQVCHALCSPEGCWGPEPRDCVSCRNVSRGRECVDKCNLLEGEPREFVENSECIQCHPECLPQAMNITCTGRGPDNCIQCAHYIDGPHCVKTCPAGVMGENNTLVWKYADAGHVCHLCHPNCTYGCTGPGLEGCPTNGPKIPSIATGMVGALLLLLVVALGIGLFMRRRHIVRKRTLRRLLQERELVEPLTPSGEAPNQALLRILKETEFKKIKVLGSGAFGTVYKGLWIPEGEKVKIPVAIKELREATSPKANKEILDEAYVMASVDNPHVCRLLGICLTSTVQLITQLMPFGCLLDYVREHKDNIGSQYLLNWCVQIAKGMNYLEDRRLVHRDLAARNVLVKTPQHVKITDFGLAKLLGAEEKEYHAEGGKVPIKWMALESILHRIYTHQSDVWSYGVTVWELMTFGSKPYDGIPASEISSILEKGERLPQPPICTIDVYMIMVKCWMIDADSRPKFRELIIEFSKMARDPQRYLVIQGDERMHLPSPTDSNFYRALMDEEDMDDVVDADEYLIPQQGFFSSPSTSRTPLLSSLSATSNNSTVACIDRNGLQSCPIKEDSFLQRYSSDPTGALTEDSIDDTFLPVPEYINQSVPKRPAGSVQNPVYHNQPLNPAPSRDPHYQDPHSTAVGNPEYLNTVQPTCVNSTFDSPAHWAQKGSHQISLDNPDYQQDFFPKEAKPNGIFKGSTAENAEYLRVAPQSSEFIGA

[16] = molecular target: Death-associated protein kinase 2 (Homo sapiens) (UniProt Q9UIK4); conditions: at 1 µM
Death-associated protein kinase 2 (Homo sapiens), sequence (Q9UIK4 whole entry, looked up): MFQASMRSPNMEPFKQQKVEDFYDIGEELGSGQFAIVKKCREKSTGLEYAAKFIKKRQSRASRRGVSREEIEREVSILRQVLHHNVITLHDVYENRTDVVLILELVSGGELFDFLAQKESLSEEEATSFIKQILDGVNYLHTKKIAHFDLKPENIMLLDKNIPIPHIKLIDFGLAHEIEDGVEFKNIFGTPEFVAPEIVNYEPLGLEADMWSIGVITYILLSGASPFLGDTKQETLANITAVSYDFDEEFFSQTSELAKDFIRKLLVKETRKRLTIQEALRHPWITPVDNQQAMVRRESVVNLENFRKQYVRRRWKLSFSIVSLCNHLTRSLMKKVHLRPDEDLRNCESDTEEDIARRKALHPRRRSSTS

[17] = molecular target: Death-associated protein kinase 2 (Homo sapiens) (UniProt Q9UIK4); conditions: at 10 µM
[18] = molecular target: Ephrin type-A receptor 2 (Homo sapiens) (UniProt P29317); conditions: at 10 µM
Ephrin type-A receptor 2 (Homo sapiens), sequence (P29317 whole entry): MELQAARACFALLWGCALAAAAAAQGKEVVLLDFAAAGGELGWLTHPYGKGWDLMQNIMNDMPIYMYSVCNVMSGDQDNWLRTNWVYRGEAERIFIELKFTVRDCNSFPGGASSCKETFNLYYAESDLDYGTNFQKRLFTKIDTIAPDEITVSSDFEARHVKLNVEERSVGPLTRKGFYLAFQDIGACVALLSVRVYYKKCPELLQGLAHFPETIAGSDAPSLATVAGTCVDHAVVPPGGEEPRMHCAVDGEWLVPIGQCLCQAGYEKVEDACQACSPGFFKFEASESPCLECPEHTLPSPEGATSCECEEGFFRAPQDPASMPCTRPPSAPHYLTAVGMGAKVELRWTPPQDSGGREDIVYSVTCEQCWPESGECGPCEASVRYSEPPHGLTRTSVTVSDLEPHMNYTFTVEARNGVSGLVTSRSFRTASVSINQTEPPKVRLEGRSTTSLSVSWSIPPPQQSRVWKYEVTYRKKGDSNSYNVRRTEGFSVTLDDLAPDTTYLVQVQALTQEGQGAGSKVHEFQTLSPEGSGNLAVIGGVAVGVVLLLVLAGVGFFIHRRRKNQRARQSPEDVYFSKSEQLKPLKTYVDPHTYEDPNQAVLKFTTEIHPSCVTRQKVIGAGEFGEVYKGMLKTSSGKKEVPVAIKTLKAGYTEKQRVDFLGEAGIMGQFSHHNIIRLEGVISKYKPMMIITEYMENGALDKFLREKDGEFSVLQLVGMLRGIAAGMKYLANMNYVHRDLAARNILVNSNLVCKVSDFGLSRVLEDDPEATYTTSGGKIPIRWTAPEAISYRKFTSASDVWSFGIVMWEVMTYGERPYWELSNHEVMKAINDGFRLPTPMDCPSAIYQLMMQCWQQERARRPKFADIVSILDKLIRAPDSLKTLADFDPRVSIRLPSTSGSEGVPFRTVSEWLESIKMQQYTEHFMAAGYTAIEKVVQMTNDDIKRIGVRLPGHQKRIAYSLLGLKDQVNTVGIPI

Death-associated protein kinase 1 (Homo sapiens), sequence (P53355 whole entry, looked up, the tested form may be a part): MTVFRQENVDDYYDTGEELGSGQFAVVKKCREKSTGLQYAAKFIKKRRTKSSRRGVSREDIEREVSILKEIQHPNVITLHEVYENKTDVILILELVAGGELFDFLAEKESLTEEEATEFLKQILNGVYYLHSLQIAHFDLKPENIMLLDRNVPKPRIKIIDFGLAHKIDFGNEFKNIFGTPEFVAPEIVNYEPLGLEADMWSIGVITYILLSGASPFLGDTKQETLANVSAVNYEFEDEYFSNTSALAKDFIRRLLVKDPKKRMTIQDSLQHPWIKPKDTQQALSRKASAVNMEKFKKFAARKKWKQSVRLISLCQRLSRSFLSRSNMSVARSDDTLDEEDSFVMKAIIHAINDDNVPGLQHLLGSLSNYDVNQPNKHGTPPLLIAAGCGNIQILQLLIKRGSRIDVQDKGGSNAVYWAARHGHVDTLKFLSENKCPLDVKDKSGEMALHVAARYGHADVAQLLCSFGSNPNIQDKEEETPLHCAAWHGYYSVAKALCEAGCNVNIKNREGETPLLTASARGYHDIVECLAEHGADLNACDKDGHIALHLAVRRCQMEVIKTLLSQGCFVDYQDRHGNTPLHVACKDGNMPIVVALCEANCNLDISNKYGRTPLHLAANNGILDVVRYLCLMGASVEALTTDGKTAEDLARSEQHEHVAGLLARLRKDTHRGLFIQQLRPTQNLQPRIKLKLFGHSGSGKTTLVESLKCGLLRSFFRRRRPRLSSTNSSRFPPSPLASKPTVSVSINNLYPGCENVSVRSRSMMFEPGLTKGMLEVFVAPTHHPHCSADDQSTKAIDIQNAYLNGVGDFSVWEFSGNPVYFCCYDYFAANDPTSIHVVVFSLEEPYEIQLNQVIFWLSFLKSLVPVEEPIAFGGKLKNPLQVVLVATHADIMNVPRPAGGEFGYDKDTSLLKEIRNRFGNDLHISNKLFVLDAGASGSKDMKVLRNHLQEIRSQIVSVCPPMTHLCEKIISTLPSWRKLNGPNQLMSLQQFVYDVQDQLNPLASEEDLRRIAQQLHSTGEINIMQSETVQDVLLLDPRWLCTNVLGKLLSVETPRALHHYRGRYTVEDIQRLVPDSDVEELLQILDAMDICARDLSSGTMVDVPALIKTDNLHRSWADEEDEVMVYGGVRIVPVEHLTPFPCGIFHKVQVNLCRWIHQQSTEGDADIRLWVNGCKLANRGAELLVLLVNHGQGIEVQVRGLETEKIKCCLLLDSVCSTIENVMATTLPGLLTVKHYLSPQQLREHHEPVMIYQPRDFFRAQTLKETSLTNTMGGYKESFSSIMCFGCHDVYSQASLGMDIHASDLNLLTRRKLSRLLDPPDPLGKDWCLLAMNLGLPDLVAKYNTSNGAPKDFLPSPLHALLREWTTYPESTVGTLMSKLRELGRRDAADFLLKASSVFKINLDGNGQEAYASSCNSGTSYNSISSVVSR

Structure (SMILES) | residual activity [1] | residual activity [2] | residual activity [3] | residual activity [4] | residual activity [5] | residual activity [6] | residual activity [7] | residual activity [8] | residual activity [9] | residual activity [10] | residual activity [11] | residual activity [12] | residual activity [13] | residual activity [14] | residual activity [15] | residual activity [16] | residual activity [17] | residual activity [18]
O=C(Nc1nc2ccccc2n1CCN1CCOCC1)c1cccc([N+](=O)[O-])c1 | 73% | 110% | 112% | 104% | 53% | 102% | 88% | 80% | 123% | 104% |  |  |  |  |  |  |  | 
COc1ccc(-c2cnc3c(-c4ccsc4)cnn3c2)cc1 |  |  |  | 95% | 98% | 100% | 94% |  |  |  | 84% | 100% | 145% | 129% |  |  |  | 
Nc1nccc(-c2c(-c3ccc(F)cc3)ncn2C2CCNCC2)n1 |  |  |  |  | 21% | 83% | 40% | 119% | 45% |  |  |  | 129% | 83% | 84% |  |  | 
Nc1ncnc2[nH]nc(Nc3ccc(F)cc3)c12 |  | 95% | 92% | 45% | 16% | 79% | 30% | 43% |  |  | 107% | 96% |  |  |  | 99% | 100% | 50%
